Inhibition data for 63 molecules are collected here from PubChem BioAssay AID651616 (The Scripps Research Institute Molecular Screening Center, 2012).

Each structure is given as a SMILES string. Among all 5,600 compounds or so, about 4,400 (79%) were called active. So high a share suggests a set chosen from earlier hits. Only a sample is shown. A number with no mark means an inactive call. No stated cut-off is given here; in the data, active means inhibition above about 27%; inactive means the rest.

The target of the experiment is Fructose-bisphosphate aldolase (Mycobacterium tuberculosis (strain ATCC 25618 / H37Rv)) (UniProt P9WQA3). Description: M. tuberculosis aldolase blockers, biochemical, fluorescence, strain H37Rv, confirmation (AID 651616).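 Further: 0% = vehicle wells and 100% = reference inhibitor wells.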 The conditions noted are these: purified M. tuberculosis FBA, fluorescence read-out, at 1 µM, stronger effect = higher value.
Chain of Fructose-bisphosphate aldolase (Mycobacterium tuberculosis (strain ATCC 25618 / H37Rv)) (P9WQA3 whole entry, looked up): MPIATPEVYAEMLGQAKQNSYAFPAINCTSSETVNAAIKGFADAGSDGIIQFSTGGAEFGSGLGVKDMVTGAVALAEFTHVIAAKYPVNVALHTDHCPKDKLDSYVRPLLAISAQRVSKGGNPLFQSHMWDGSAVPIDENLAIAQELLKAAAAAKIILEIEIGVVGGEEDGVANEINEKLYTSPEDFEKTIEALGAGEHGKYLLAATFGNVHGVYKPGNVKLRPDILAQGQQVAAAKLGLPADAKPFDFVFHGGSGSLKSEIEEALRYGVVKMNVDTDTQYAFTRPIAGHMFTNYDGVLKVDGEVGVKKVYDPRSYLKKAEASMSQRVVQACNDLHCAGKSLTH
For the molecule `c1cc(-c2ccc3[nH]ccc3c2)n2ccnc2c1`, the inhibition (in general, the change of the read-out against control, counted positive when it falls) was 79.6% (active).

As for `COc1ccccc1N1N=C(c2cccs2)CC1c1ccccc1` (stereo not drawn), the inhibition was 46.8% (active).

Regarding `Cc1cc(C)c(-c2c(O)c3ccccc3n(C)c2=O)c(C)c1`, the inhibition is 78.7% (active).

As to `CCOc1c2ccc(C(=O)NCc3ccc(OC(F)(F)F)cc3)cc2nn1C`, the inhibition is 106% (active).

With `Cn1c(-c2ccco2)nc2cc3ccccc3cc21`, the inhibition was 46.4% (active).

Take `COc1cc(C(F)(F)F)nc2c(Br)c(C(C)(C)C)nn12`: the inhibition was 66.4% (active).

Consider `CC(C)(C)Nc1c(-c2cccs2)nc2ccccn12`, for which the inhibition was 146% (active).

Turning to `COCc1cc(=O)[nH]c2cc(NC(=O)C(F)(F)F)c(C)cc12`, the inhibition is 73% (active).

For the molecule `CCN(C(=O)COC(=O)c1ccc(COc2ccc3c(C)cc(=O)oc3c2)cc1)C1CCS(=O)(=O)C1` (stereo not drawn), the inhibition was 4.73%.

For the molecule `COc1ccc(NC(=O)N2CCC(Cc3ccccc3)CC2)cc1`, the inhibition was 40.8% (active).

`CCCCOc1ccc(-c2nnc(-c3ccco3)o2)cc1`: the inhibition was 174% (active).

Consider `Cc1cccc(NC(=O)c2sc3nc(N4CCOCC4)c4c(c3c2N)CCCC4)c1`, for which the inhibition was 108% (active).

As for `Oc1ccc(Br)cc1C=Nc1ccc2[nH]ncc2c1`, the inhibition is 79.1% (active).

Take `O=C(CN1C(=O)c2cccc3cccc(c23)C1=O)N1CCCCC1`: the inhibition was 70.8% (active).

As for `COc1ccc2c3c(c(=O)oc2c1OCC(=O)C(C)(C)C)CCCC3`, the inhibition was 60.2% (active).

For `Oc1ccccc1C1=NN(c2ccccc2)C(c2ccccc2)C1` (stereo not drawn), the inhibition was 107% (active).

As for `COCC(C)OC(=O)c1c(N)n(CCCN2CCOCC2)c2nc3ccccc3nc12` (stereo not drawn), the inhibition is -0.37%.

Consider `C[C@H]1CN([C@@H](C)CO)C(=O)c2cc(Br)cnc2O[C@H]1CN(C)S(=O)(=O)c1cccs1`, for which the inhibition was 8.79%.

For `CCOC(=O)c1c(-c2ccccc2)oc2ccc(OCC(N)=O)cc12`, the inhibition was 148% (active).

Take `CC(C)(C)NC(=O)COc1ccc(CNc2ccc3[nH]c(=O)[nH]c3c2)cc1`: the inhibition is 1.48%.

Turning to `CC(=O)c1sc2nc(SCC(=O)N3CCCCC3)[nH]c(=O)c2c1C`, the inhibition was 76.2% (active).

For `CCC(=O)Nc1ccc2nn(-c3ccc(F)cc3)nc2c1`, the inhibition is 88% (active).

As to `CCCn1nc2cc(C(=O)NCc3ccccc3)ccc2c1OCC`, the inhibition is -3.79%.

Take `COc1ccc(-c2cc(C(=O)N(C)Cc3ccccc3)c3ccccc3n2)cc1`: the inhibition was -2.17%.

Consider `CC[C@@H]1Cc2cc(O)ccc2C2=C1c1ccc(O)cc1C[C@H]2CC`, for which the inhibition is 109% (active).

Turning to `Cn1cc(-c2ccccc2)cc(C#N)c1=O`, the inhibition was 79.6% (active).

Regarding `CN1C(=O)c2ccc(NC(=O)C3CCCCC3)cc2C1=O`, the inhibition was 2.86%.

Turning to `CC(C)n1c(-c2cccs2)nc2ccccc21`, the inhibition was 87% (active).

In the case of `Cc1cc(=O)oc2c1ccc1ccccc12`, the inhibition was 88.8% (active).

As for `COCc1cc(=O)oc2cc(NS(=O)(=O)c3ccc(C)cc3)ccc12`, the inhibition was 62.7% (active).

As to `CCCc1cc(=O)oc2c(C)c(OCC(=O)N3CCC(C(=O)O)CC3)ccc12`, the inhibition is -5.02%.

For the molecule `Cc1ccc(-c2nc3ccccc3[nH]c2=O)cc1`, the inhibition is 74.3% (active).

On to `COc1ccc2nc(-c3ccccn3)ccc2c1`, for which the inhibition is 116% (active).

With `Cc1ccc(NC(=O)CN(C)C(=O)COC(=O)c2nccnc2N)cc1`, the inhibition was 4.29%.

As for `COc1cccc(NC(=O)CN(C)CC(=O)Nc2ccc3c(c2)CCC3)c1`, the inhibition was 89% (active).

On to `O=C(CCC(=O)N/N=C/c1ccc(Br)o1)N/N=C/c1ccc(Br)o1`, for which the inhibition is 110% (active).

Regarding `O=C(CCc1ccccc1)Nc1cccc(-c2nnc(-c3ccco3)o2)c1`, the inhibition was 91% (active).

As for `CC(OC(=O)c1ccccc1NCCO)C(=O)Nc1ccnn1C(C)C` (stereo not drawn), the inhibition was 81.6% (active).

In the case of `CCCC1OC23CCCCC2C(C#N)(C#N)C1(C#N)C(=N)O3` (stereo not drawn), the inhibition is -0.85%.

`Cc1nn(C)c(Oc2ccccc2)c1CCNS(=O)(=O)c1ccc(F)cc1`: the inhibition is 157% (active).

As for `O=C1OCCN1C(=O)[C@H]1[C@H](c2ccc(F)cc2)C(c2ccccc2)=NN1c1ccc(Br)cc1`, the inhibition is 65.6% (active).

Consider `Cc1cc(C)cc(NC(=O)CSc2ccccc2)c1`, for which the inhibition is 86.7% (active).

With `COc1ccc2[nH]c3c(=O)n(Cc4ccco4)cnc3c2c1`, the inhibition was 8.42%.

As for `Cc1ccc(Cn2c(C)nc3c(c2=O)c2nc4ccccc4nc2n3Cc2ccco2)cc1`, the inhibition was 55% (active).

As to `CCC1C(=O)c2ccccc2N(C)C1=O` (stereo not drawn), the inhibition is 7.44%.

With `COc1ccc(-c2cn3ccc(C)cc3n2)cc1`, the inhibition is 4.46%.

In the case of `COC(=O)c1noc(C)c1-c1ccnn1C(=O)c1ccc(Cl)cc1`, the inhibition was 57.6% (active).

In the case of `COCCN(CCOC)c1nc(N)c2c(N)nc3c(c2c1C#N)CC(=O)N3Cc1ccc(Cl)cc1`, the inhibition is 89.8% (active).

In the case of `Nc1ccccc1-c1nc2ccncc2[nH]1`, the inhibition is 3.13%.

Regarding `CN(C)CCCn1c(N)c(C#N)c2nc(C#N)c(C#N)nc21`, the inhibition was 85.4% (active).

In the case of `Cc1cc(=O)n2[nH]c(-c3cccc(Cl)c3)cc2n1`, the inhibition was 107% (active).

As to `CC(C)=NN1C(=O)c2ccccc2NC1(C)C`, the inhibition was 178% (active).

As for `COCCNc1nc(-n2nc(C)cc2C)nc2sc3c(c12)CCCC3`, the inhibition was 109% (active).

With `Cc1ccc(-c2nc(C#N)c(NCCCn3ccnc3)o2)cc1`, the inhibition is 41.3% (active).

`COc1ccc(-c2ccc(C(=O)NCCN3CCOCC3)c3occc23)c(C)c1`: the inhibition was 72% (active).

As to `CCCCN(CCCC)CC(O)Cn1c2ccccc2c(=O)c2ccccc21` (stereo not drawn), the inhibition was 113% (active).

In the case of `CC[C@@H](C)[C@H](NC(=O)CCc1c(C)c2cc3c4c(oc3c(C)c2oc1=O)CCCC4)C(=O)O`, the inhibition was 88.9% (active).

Take `C=CCn1c(N)c(C(=O)OCC(C)C)c2nc3ccccc3nc21`: the inhibition was 73.3% (active).

Consider `O=C(Nc1nncs1)c1ccccc1NS(=O)(=O)c1cccs1`, for which the inhibition was 141% (active).

Take `COc1ccc(-n2cc(CN(C)Cc3n[nH]c(=O)[nH]3)c(-c3cccc(F)c3)n2)cc1`: the inhibition was 44.3% (active).

Consider `CCN(C(=O)Nc1cccc2ccccc12)c1ccccc1`, for which the inhibition was 164% (active).

Consider `CN1CCN(CCCNC(=O)c2ccc(/C=C3\Oc4ccccc4N(Cc4ccc(Cl)cc4)C3=O)cc2)CC1`, for which the inhibition was -4.52%.

As to `O=C(Nc1cccc2ccccc12)N1CCC2(CC1)OCCO2`, the inhibition is 124% (active).
